Source: PubChem BioAssay
EZH2 inh – blocks human EZH2/PRC2 H3K27 methylation; Q15910; DELFIA TRF, 1 h; inhibition, % at 12.5 µM; 57,000 compounds, 0.35% hits;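 active = mean inhibition of replicates at least 50% and every single replicate also reaching 50%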;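 also: dimethyl H3K27 on biotinylated H3 21-44 peptide detected by antibody; plate controls were median neutral control wells for no effect and median positive control wells for full effect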
Active calls of the source: *. The entries come from a sample that favours hits as a whole.

SMILES	EZH2 inh
CCCCC/C=C/C/C=C/C/C=C/C/C=C/CCCC(=O)Nc1ccc(O)cc1	69*
[N-]=[N+]=Nc1cccc(C(=O)O)c1	-6
CCCCC/C=C\C/C=C\C/C=C\C/C=C\CCCC(=O)NCc1ccc(O)c(OC)c1	43
CCC(=O)Nc1ccc(Cl)c(Cl)c1	2
CC(C)(C)ONC(=O)CN=[N+]=[N-]	13
